Assay outcomes deposited in PubChem BioAssay by National Center for Advancing Translational Sciences (NCATS).
D1 antag: human D1 dopamine receptor antagonism. P21728. HEK293 TREx D1 cells, calcium flux, dopamine EC80; active compounds read low. activity change, negative = inhibition, % at 10 µM. 3.2% of 360,000 active; in the data active = activity change below about -30%; note: % is set by controls: 0 for no effect and ±100 for the full control effect
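Using tetracycline-induced force-coupled D1 Hek293 cells and a calcium dye, signals were followed for 180 s after compound, then for 180 s after EC80 dopamine, to detect inhibitors.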
D1 agonist: agonists of human D1 dopamine receptor | P21728 | HEK293 T-REx D1 cells, calcium flux, agonist mode | activation, % at 2 µM | 1% of 360,000 active | AID 504660; in the data active = activation above about 30%; note: 0% is about no effect
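Tetracycline-induced HEK293 TREx D1 cells, force-coupled to calcium signalling, were dye-loaded with a no-wash calcium kit. Compound was pin-added after a 10 s baseline. Fluorescence was read kinetically at 1 cycle/s for 180 s, with calcium rises flagged as agonism.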
TRHR agonist-1: agonists of human TRH receptor. P34981. 0.18% of 360,000 active. TRHR cells, calcium flux fluo-8, FDSS agonist mode. activation, % at 2 µM; in the data active = activation above about 30%; note: 0% is about no effect
Target sequence (P34981 whole entry, looked up): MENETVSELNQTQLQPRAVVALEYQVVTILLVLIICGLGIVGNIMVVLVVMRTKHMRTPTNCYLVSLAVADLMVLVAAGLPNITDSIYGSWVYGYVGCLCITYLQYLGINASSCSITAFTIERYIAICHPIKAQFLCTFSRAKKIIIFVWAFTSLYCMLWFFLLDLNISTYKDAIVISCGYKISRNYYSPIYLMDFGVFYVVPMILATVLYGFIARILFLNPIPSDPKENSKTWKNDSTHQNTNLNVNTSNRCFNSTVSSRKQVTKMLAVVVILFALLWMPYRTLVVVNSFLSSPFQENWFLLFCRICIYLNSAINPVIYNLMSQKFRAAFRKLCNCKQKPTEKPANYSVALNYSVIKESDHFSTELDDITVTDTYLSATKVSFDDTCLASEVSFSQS
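In this calcium-flux screen, cells bearing human TRHR are dye-loaded with fluo-8, baselined for 10 cycles, then exposed to library compounds; positive kinetic calcium responses during the agonist phase mark hits, with TRH as control.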
TRHR enhancer-1: allosterically enhances the human TRH receptor | enhancement, % at 2 µM | 0.66% of 360,000 active | TRHR cells, fluo-8 calcium fluorescence, EC20 TRH enhancement; in the data active = enhancement above about 30%; note: 0% is about no effect
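TRHR-expressing cells loaded with fluo-8 calcium dye were read kinetically (ex 480/em 530) during compound addition, then stimulated with an EC20 of TRH (10 nM final). Enhancement of the Gq-mediated intracellular calcium response was scored.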
D1 PAM: enhances dopamine response at the human D1 receptor. P21728. HEK293 TREx D1 cells, calcium flux, dopamine EC20 potentiation. potentiation, % at 10 µM. 0.036% of 360,000 active; in the data active = potentiation above about 30%; note: 0% is about no effect
TRHR enhancer-2: human TRH receptor allosteric enhancement confirmation; shares compounds with TRHR enhancer-1; TRH receptor cell assay, enhancer confirmation qHTS; activity change, negative = inhibition, % at 46.1 µM; 970 tested, under 10 active; AID 493076;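 note: compound effect scored on response to added TRH at EC20 of 10 nM; 0% is about no effect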
TRHR agonist-2: human TRH receptor agonism confirmation; shares compounds with TRHR enhancer-1; Potency, µM (titrated, usually from 46.1 µM), for inactives: at the top dose activation, most hits filed as activators; TRHR-expressing cells, agonist activation read-out; 8% of 970 active; note: potency is the fitted concentration of half-maximal effect; 0% is about no effect; nearly all actives have a fitted effect of over 75% in size
Numbers without * were called inactive. Compounds with a hit are over-represented: about 4.7% of the library has one in this group of screens. Unless noted, calls come from the whole dose curve; as a rule, active = well fitted curve in the direction sought with a large enough effect; inconclusive = small, poorly fitted or top-dose-only effect, or another doubt; inactive = no such curve, though single readings can be large; an effect the other way counts as inactive or inconclusive.

For COc1ccc(OC)c(S(=O)(=O)N2CCN(CC(O)COc3ccc(C#N)cc3)CC2)c1 (stereo not drawn) the results were D1 antag -19, D1 agonist 4, TRHR agonist-1 1, TRHR enhancer-1 22 and D1 PAM -7.
For CCCOc1ccc(C(=O)NNC(=S)NC(=O)c2ccco2)cc1 the results were D1 antag -33*, D1 agonist 186*, TRHR agonist-1 23, TRHR enhancer-1 -3 and D1 PAM -4.
For Cc1ccc2scc(N3CCN(c4ccccc4)CC3)c(=O)c2c1 the results were D1 antag -7, D1 agonist 2, TRHR agonist-1 0, TRHR enhancer-1 5 and D1 PAM -1.
For CC(=O)N1CC(C)Oc2ccc(S(=O)(=O)NC(CC(=O)O)c3ccccc3)cc21 (stereo not drawn) the results were D1 antag -22, D1 agonist 4, TRHR agonist-1 1, TRHR enhancer-1 44*, D1 PAM -12, TRHR enhancer-2 -6 and TRHR agonist-2 -1%.
CCCCNC(=O)CCc1c(C)nc2cc(-c3ccccc3)nn2c1C was read as D1 antag -24, D1 agonist 1, TRHR agonist-1 0, TRHR enhancer-1 -1 and D1 PAM -4.
Cc1cc2c(cc3c(SCc4ccc(Cl)cc4)nnc(C)n32)o1 was read as D1 antag -7, D1 agonist -1, TRHR agonist-1 1, TRHR enhancer-1 1 and D1 PAM 3.
For O=C(N/N=C/c1cc(Br)cs1)C(O)c1ccccc1 (stereo not drawn) the results were D1 antag -1, D1 agonist -1, TRHR agonist-1 0, TRHR enhancer-1 1 and D1 PAM -4.
`CCOC(=O)c1c(NC(=O)CSc2nc3ccc(C)cc3[nH]2)sc2c1CC(C)(C)NC2(C)C` gave D1 antag 11, D1 agonist 48*, TRHR agonist-1 2, TRHR enhancer-1 0 and D1 PAM 1.
For COc1ccc(/C=N/NC(=O)c2cccc(Br)c2)cc1CN1CCOCC1 the results were D1 antag 1, D1 agonist 0, TRHR agonist-1 0, TRHR enhancer-1 6 and D1 PAM -8.
`CN(C)S(=O)(=O)N(CC(=O)Nc1ccc(Br)cc1F)c1ccccc1` gave D1 antag 0, D1 agonist 0, TRHR agonist-1 1, TRHR enhancer-1 15 and D1 PAM -5.
For Cc1cc(=O)n2ccccc2c1C#N the results were D1 antag -1, D1 agonist 1, TRHR agonist-1 1, TRHR enhancer-1 -5 and D1 PAM 1.
Screening CCOc1ccc(CCNC(=O)c2cc3c(=O)[nH]c4ccc(C)cc4c3s2)cc1OCC returned D1 antag 12, D1 agonist 2, TRHR agonist-1 1, TRHR enhancer-1 0 and D1 PAM -2.
Screening CCCCc1cc(=O)oc2cc(OCC(=O)N(CC)CC)c(Cl)cc12 returned D1 antag 5, D1 agonist 3, TRHR agonist-1 0, TRHR enhancer-1 66*, D1 PAM -8, TRHR enhancer-2 -5 and TRHR agonist-2 0%.
Screening Cc1ccccc1OCCn1cc(C=O)c2ccccc21 returned D1 antag -13, D1 agonist 7, TRHR agonist-1 -2, TRHR enhancer-1 -4 and D1 PAM -4.
CCCn1c(N)c(C(=O)CSc2nncs2)c(=O)[nH]c1=O was read as D1 antag -13, D1 agonist 4, TRHR agonist-1 0, TRHR enhancer-1 41*, TRHR enhancer-2 0 and TRHR agonist-2 -1%.
`Cc1ccc(Sc2cc(C(=O)NCCN(C)C)c3ccccc3n2)cc1` gave D1 antag 17, D1 agonist 17, TRHR agonist-1 1, TRHR enhancer-1 5 and D1 PAM -9.
`CCOCc1c(C(=O)Nc2ccccc2N2CCN(C)CC2)oc2ccccc12` gave D1 antag -1, D1 agonist -1, TRHR agonist-1 0, TRHR enhancer-1 44*, D1 PAM 0, TRHR enhancer-2 -5 and TRHR agonist-2 6%.
